From ChEMBL document CHEMBL3988442, “University of Dundee, Small-Polar-MMV Screening Library” (2021) come the findings set out here.

Each structure is given as a SMILES string. Out of some 53,000 compounds screened, about 900 (1.7%) showed an effect of 50% or more. The sample holds strong results, similar compounds and a random draw of the others, so the mix is not that of the screen.

In this experiment the test system is Mycobacterium tuberculosis. Description: Cornell - Phenotypic assay to identify agents that inhibit growth of Mycobacterium tuberculosis. The following applies: 10 mM as filed; unlikely as a test dose. Also noted: scale not given: direction of the effect not stated beside the values. Format: functional.
`CC(Nc1nc(-c2ccncc2)nc2c1CCNC2)c1ccccc1` (stereo not given): the “Percent Effect” value was 16.91%.
Take `c1cnnc(N2CCCC2CNCc2nc3ccccc3o2)c1` (stereo not given): the “Percent Effect” value was 108.2%.
The result for `CC(C)N1CCC(Cc2cncc(-c3cccc(C(=O)O)c3)n2)CC1` reads -33.1%; that for `OCC1(Cc2ccc(Cl)cc2)CCN(Cc2ccccc2O)CC1`, 19.16%; that for `CN1C(=O)C2(CC(=O)Nc3[nH]ncc32)c2cc(Cl)ccc21` (stereo not given), 9.602%.
The same measure for `COc1ccc(NC2CCCN(Cc3cnc(N(C)C)s3)C2)cc1OC` (stereo not given): 55.76%.
The same measure for `N#CCCCn1nnnc1Cc1ccc(Br)cc1`: 19.45%; for `CCC1CCCCN1C(=O)Cn1nc(-c2ccc(C)s2)cc(N)c1=O` (stereo not given): 45.47%.
As for `CCOc1ccc(NC(=O)c2oc(CC)cc2C)cc1CO`, the “Percent Effect” value is 34.25%.
The result for `CCn1cc(NC(=O)CN2C(=O)CC(C)(C)c3ccccc32)cn1` reads 23.89%; that for `CCn1ncnc1C1CC(=O)NCc2nc(N3CCOCC3)sc21` (stereo not given), 3.2%; that for `c1ccc(N2CCOCC3(CCCN(c4nccs4)C3)C2)nc1` (stereo not given), 23.66%.
The same measure for `CC[C@H](Nc1nc(C(C)C)nc2c1cnn2C)c1ccccc1`: 70.75%.
The result for `COc1ccccc1NC(=O)c1ccc(C)n1C` reads 27.91%; that for `N#CC1COCCN1C(=O)c1ccc2[nH]ccc2c1` (stereo not given), 10.98%.
On to `Cc1cccc(-c2nccnc2C2CCN(C)CC2)c1C`, for which the “Percent Effect” value is -15.39%.
For the compound `O=C1CCC(=O)N1c1nn(Cc2ccccc2)cc1Cl`, the “Percent Effect” value is listed as -38.92%.
The result for `Cn1ncc2c(N3CCN(CCO)CC3)nc(C3CCCC3)nc21` reads 32.14%; that for `CCS(=O)(=O)N1CCc2c(cccc2NC(=O)NCCOC)C1`, 16.78%; that for `CN1CCCC1CCNC(=O)c1ccccc1-n1cnc(CN)c1` (stereo not given), -39.2%.
The result for `CC(=O)N1CCC2(CCN(Cc3ccc(Cl)c(C(F)(F)F)c3)CC2)C1` reads 43.5%.
The result for `CCn1cc(-c2cc(C(F)(F)F)nc(NC3CCCC3)n2)c(C)n1` reads 101.8%; that for `Cc1noc(NC(=O)c2cccc(Br)c2)n1`, 106.3%.
Turning to `CCn1ccc(-c2cc(C(=O)O)n3ncc(Br)c3n2)n1`, the “Percent Effect” value is 19.03%.
The same measure for `Cc1nc(C)c(CCN2CCC(Oc3ccccc3F)CC2)s1`: 50.26%.
`CC(C)=CCN1C[C@@H]2CN(C(=O)c3ccc(CO)cc3)C[C@]2(C(=O)O)C1`: the “Percent Effect” value is listed as 22.99%.
For `c1ccc(C2CCN(c3cncc(-n4cccn4)n3)CC2)cc1`, the “Percent Effect” value worked out at 25.96%.
In the case of `NCCc1nc(N(Cc2cncs2)C2CC2)c2ccccc2n1`, the “Percent Effect” value was -19.06%.
As for `CC(C)Nc1cc(-c2c[nH]nc2C2CCN(C(=O)C3CC3)C2)ccn1` (stereo not given), the “Percent Effect” value is 31.29%.
For the compound `Cc1nc(CN(C)C2CCCN(c3ccccc3)C2)no1` (stereo not given), the “Percent Effect” value is reported as -1.27%.
The same measure for `CCn1nc(C)cc1C(=O)NCc1cc(N(C)C)nc2ccccc12`: 34.42%; for `CC(C)NC(=O)NCC(Cc1ccc(F)cc1)C(N)=O` (stereo not given): -16.75%.
The same measure for `Cc1cc(C)nc(N2CCC(c3noc(C)n3)CC2)n1`: -1.548%.
The same measure for `O=C(O)C(F)(F)F.c1ccc(N2CCCC3(COCCN(c4nccs4)C3)C2)nc1` (stereo not given): 51.66%.
`Cc1nc(NCc2ccc(C)o2)cc(C2CCNCC2)n1`: the “Percent Effect” value worked out at -17.21%.
As for `CNC(=O)N1CCC(=Cc2ccccc2)CC1`, the “Percent Effect” value is on record as 50.2%.
As to `CCNC(=O)NC(=O)CNC(C)(C)c1ccc2c(c1)OCCO2`, the “Percent Effect” value is given as 27.43%.
`CCC(O)Cn1nc(-c2ccc(C(=O)O)cc2)cc1-c1cccc(F)c1` (stereo not given): the “Percent Effect” value is recorded as -3.821%.
The same measure for `Cc1cc(NC(=O)C(C)N2CCN(c3ccccc3F)CC2)no1` (stereo not given): 2.813%.
The same measure for `CCOC(=O)c1c(NC(=O)C2CCN(C(C)=O)CC2)sc(C)c1CC`: 0.6351%.
As for `Cc1cnn(CC2CCCN2CCc2nc3ccccc3c(=O)[nH]2)c1` (stereo not given), the “Percent Effect” value is reported as 106.5%.
The same measure for `Cc1ncsc1C(=O)Nc1ccccn1`: 6.488%; for `O=C(Nc1cccs1)N1CC(c2nc(C3CC3)no2)C1`: 107.8%.
The same measure for `Cc1cc(CN2CCN(CC3CC3)[C@@H]3CS(=O)(=O)C[C@@H]32)ccc1F`: -1.418%; for `N#Cc1ccc(N2CCC3(CCC(=O)N3CCN3CCCC3)CC2)nc1.O=C(O)C(F)(F)F.O=C(O)C(F)(F)F`: 3.156%.
The same measure for `O=C(O)C(F)(F)F.O=C(O)C(F)(F)F.c1cnc(N2CC3(CCN(Cc4cccnc4)C3)C2)nc1`: -25.95%; for `CC1CN(c2ccc(NC(=O)Cn3cccn3)cc2)CCO1` (stereo not given): -5.599%.
On to `C[S+]([O-])c1nncn1CC(=O)c1cccc(Cl)c1` (stereo not given), for which the “Percent Effect” value is listed as 12.76%.
The result for `CCc1c(O)n(C(C)CC)c(SCC(=O)c2ccccc2)nc1=O` (stereo not given) reads 28.35%; that for `Cc1nonc1NC(=O)CCn1cc(Br)ccc1=O`, 6.093%.
